Wnt act: activates Wnt/beta-catenin signaling in a reporter cell assay | activation, % at 9.35 µM | AID 743398 | 1.2% of 300,000 active | activator, plate reader; in the data active = activation above about 30%, passing the limit was not always enough
FGF22 binding: binders of recombinant human FGF22 by thermal shift; SYPRO orange fluorescence; percent of sucrose octasulfate shift, DMSO zero; activity (Tm shift, normalised), % at 9.99 µM; Q9HCT0; AID 651658; 1.5% of 340,000 active;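 active = mean Tm shift, scaled 0 neutral to 100 positive control, at about 1.3% or above, every replicate too, limit read from the data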
esBAF inh: SWI/SNF esBAF complex inhibition. reporter increase, % at 12.5 µM. 2% of 350,000 active. mouse ES cells, Bmi1-luciferase knock-in reporter, 24 h; 100% = twice the neutral-well signal; in the data active = activation above about 40%;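 also: a rise in the Bmi1 reporter signal indicates esBAF inhibition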
SMARCA2 act: activators of SMARCA2 function | MG213 cells, MMTV-luciferase reporter, dexamethasone, overnight | activation, % at 9.1 µM | 1% of 370,000 active; in the data active = activation above about 7.8%
MLL AF4-AF9 inh: MLL-AF4/AF9 protein interaction inhibition; P42568; AlphaScreen, biotin-AF4 peptide binding to FLAG-AF9; inhibition, % at 10 µM; 0.47% of 350,000 active; AID 651704;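 active = every replicate reaching a set inhibition limit, whatever the replicate mean, cut at about 25% in these data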
Target sequence (P42568 whole entry, looked up): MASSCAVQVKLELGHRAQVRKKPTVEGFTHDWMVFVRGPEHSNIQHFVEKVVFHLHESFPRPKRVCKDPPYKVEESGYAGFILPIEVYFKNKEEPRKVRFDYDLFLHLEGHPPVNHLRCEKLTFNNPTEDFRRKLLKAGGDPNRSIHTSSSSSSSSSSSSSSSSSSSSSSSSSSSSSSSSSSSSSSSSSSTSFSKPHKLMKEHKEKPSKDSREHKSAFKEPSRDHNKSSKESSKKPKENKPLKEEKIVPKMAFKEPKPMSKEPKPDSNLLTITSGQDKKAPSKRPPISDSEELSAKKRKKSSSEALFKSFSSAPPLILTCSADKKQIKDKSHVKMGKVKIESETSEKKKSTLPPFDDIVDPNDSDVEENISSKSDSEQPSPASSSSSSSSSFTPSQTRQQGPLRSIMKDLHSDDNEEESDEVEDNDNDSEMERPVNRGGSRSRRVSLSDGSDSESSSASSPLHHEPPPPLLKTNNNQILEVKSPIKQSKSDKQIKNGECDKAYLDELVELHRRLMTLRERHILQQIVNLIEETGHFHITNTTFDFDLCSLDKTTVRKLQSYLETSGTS
MITF act: increases MITF-driven TRPM1 promoter luciferase signal | SK-MEL-5 TRPM1-promoter luciferase, 24 h; % of positive control, neutral wells = 0 | activation, % at 12.5 µM | 0.75% of 300,000 active | AID 588334;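 active = mean activation of at least 80% with every replicate also reaching 80%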
A number is an active result. The list is not random: actives were taken first. Their share in the collection is about 4.3%.

Screening COc1ccc(/C=C/C(=O)c2ccccn2)cc1 returned Wnt act 74.9, FGF22 binding inactive, SMARCA2 act inactive, MLL AF4-AF9 inh inactive and MITF act inactive.
O=C(C[C@H]1CC[C@H](NC(=O)Nc2ccc(F)cc2)[C@H](CO)O1)NCCN1CCCC1 was read as FGF22 binding inactive, esBAF inh inactive and MLL AF4-AF9 inh inactive.
For O=C(C1CCC1)N1CC2(C1)[C@H](c1ccccc1)[C@H](CO)N2Cc1ccc(Cl)cc1 the results were MLL AF4-AF9 inh inactive.
COc1ccc(COC[C@]23NC(=O)N[C@H](c4ccccc4O2)[C@H]3CO)cc1 was read as FGF22 binding inactive and MLL AF4-AF9 inh 25.6.
N#Cc1cccc(-c2ccc3c(c2)[C@H]2[C@H](CCN2C(=O)c2ccc4c(c2)OCO4)[C@@H](CO)N3)c1 was read as FGF22 binding inactive, esBAF inh inactive and MLL AF4-AF9 inh inactive.
For CCCNS(=O)(=O)c1ccc(CCC(=O)NCCc2ccc(OC)c(OC)c2)cc1 the results were Wnt act inactive, FGF22 binding 44, SMARCA2 act inactive, MLL AF4-AF9 inh inactive and MITF act inactive.
`CCOC(=O)c1sc(=NC(=O)c2ccc(F)cc2)n(C)c1C` gave Wnt act inconclusive, FGF22 binding inactive, esBAF inh inactive, SMARCA2 act inactive, MLL AF4-AF9 inh inactive and MITF act inactive.
`CC(C)C(=O)Nc1ccc2c(c1)C(=O)N(C)[C@H]1CC[C@@H](CC(=O)NCc3cccc(F)c3)O[C@H]1CO2` gave FGF22 binding inactive and esBAF inh inactive.
Screening Cc1cc(OCc2cc(C(=O)NC(C)c3cnn(C)c3)no2)cc(C)c1Cl (stereo unspecified) returned FGF22 binding inactive, esBAF inh 72, SMARCA2 act inactive and MLL AF4-AF9 inh inactive.
`O=CN1N=C(c2ccccc2)CC1c1ccccc1[N+](=O)[O-]` (stereo unspecified) gave Wnt act inactive, FGF22 binding inactive, SMARCA2 act inactive, MLL AF4-AF9 inh inactive and MITF act inactive.
`S=C(c1ccc(-c2ccc(Cl)cc2Cl)o1)N1CCCC1` gave Wnt act 33, FGF22 binding inactive, SMARCA2 act inactive and MLL AF4-AF9 inh inactive.
`CC(O)CNCc1ccc(Cl)cc1Cl` (stereo unspecified) gave Wnt act inactive, FGF22 binding 45, SMARCA2 act inactive, MLL AF4-AF9 inh inactive and MITF act inactive.
`O=C(Nc1nc2ccccc2s1)NC1CCCCC1` gave Wnt act 42, FGF22 binding inactive, SMARCA2 act inactive, MLL AF4-AF9 inh inactive and MITF act 86.
Screening COc1cc(/C=C2\C(=O)N(c3cccc(C(=O)O)c3)N=C2C)ccc1OCc1ccccc1 returned Wnt act inactive, FGF22 binding inactive, esBAF inh 52, SMARCA2 act inactive and MLL AF4-AF9 inh inactive.
O=C(O)C1CCCN1C(=O)C12CC3CC(CC(C3)C1)C2 (stereo unspecified) was read as Wnt act inactive, FGF22 binding inactive, esBAF inh inactive, SMARCA2 act inactive, MLL AF4-AF9 inh inactive and MITF act inactive.
`CC(=O)N(C)C[C@@H]1Oc2cc(-c3ccccc3C)ccc2S(=O)(=O)N([C@@H](C)CO)C[C@H]1C` gave FGF22 binding inactive, esBAF inh inactive and MLL AF4-AF9 inh inactive.
`O=C(/C=C(\Nc1cccc(Cl)c1F)c1ccccc1)c1ccccc1` gave Wnt act 46.8, FGF22 binding inactive and SMARCA2 act inactive.
Screening O=C(Nc1ccc(C(F)(F)F)cc1)c1ccccc1Br returned Wnt act inactive, FGF22 binding inactive, esBAF inh 54.7, SMARCA2 act inactive, MLL AF4-AF9 inh inactive and MITF act inactive.
Cc1ccccc1S(=O)(=O)NCC[C@H]1CC[C@@H](NC(=O)C2CCC2)[C@@H](CO)O1 was read as FGF22 binding inactive, esBAF inh inactive and MLL AF4-AF9 inh inactive.
For Nc1ccc(-c2ncc(-c3ccccc3)o2)cc1 the results were Wnt act inactive, FGF22 binding inactive, esBAF inh inactive, SMARCA2 act inactive, MLL AF4-AF9 inh inactive and MITF act inactive.
`CNc1nc(-c2ccc3c(c2)CCN3C(=O)c2ccccc2C)cs1` gave Wnt act inactive, FGF22 binding inactive, SMARCA2 act inactive, MLL AF4-AF9 inh inactive and MITF act 149.
`CCC1CCCCN1CCCNC(=O)c1ccc2c(c1)NC(=O)CS2` (stereo unspecified) gave Wnt act inactive, FGF22 binding inactive, esBAF inh inactive, SMARCA2 act inactive, MLL AF4-AF9 inh inactive and MITF act inactive.
`CCC(C(=O)OCC(=O)Nc1c(C)n(C)n(-c2ccccc2)c1=O)c1ccccc1` (stereo unspecified) gave esBAF inh inactive, SMARCA2 act inactive and MITF act inactive.
`C/C(=N\NC(=O)CSCc1ccccc1Cl)c1cc(O)ccc1O` gave Wnt act inactive, FGF22 binding inactive, SMARCA2 act inactive, MLL AF4-AF9 inh 25.5 and MITF act inactive.
Cc1ccccc1SCC(=O)OCC(=O)Nc1sccc1C(N)=O was read as Wnt act inactive, FGF22 binding inactive, SMARCA2 act inactive, MLL AF4-AF9 inh inactive and MITF act inactive.
Screening Cn1c(COc2ccc(F)cc2)nc2ccccc21 returned Wnt act inactive, FGF22 binding inactive, esBAF inh 65, SMARCA2 act inactive and MLL AF4-AF9 inh inactive.
C[C@H]1CN([C@@H](C)CO)C(=O)Cc2cc(NC(=O)Nc3ccccc3)ccc2O[C@H]1CN(C)C(=O)Nc1ccc(F)cc1 was read as FGF22 binding inactive, esBAF inh inactive and MLL AF4-AF9 inh inactive.
`C[C@@H]1CN([C@@H](C)CO)C(=O)c2cc(NC(=O)Cn3cnnn3)ccc2O[C@H]1CN(C)S(=O)(=O)c1ccc(Cl)cc1` gave FGF22 binding inactive, esBAF inh inactive and MLL AF4-AF9 inh inactive.
`O=C(C(=O)N1CCC(CNS(=O)(=O)c2cccc3ccccc23)CC1)c1cccs1` gave Wnt act inactive, FGF22 binding inactive, SMARCA2 act inactive and MLL AF4-AF9 inh inactive.
COc1ccccc1C(=O)Cc1ccccc1 was read as Wnt act inactive, FGF22 binding inactive, esBAF inh inactive, SMARCA2 act inactive, MLL AF4-AF9 inh inactive and MITF act inactive.
CSc1ccc(CN2CCN(Cc3ccccc3)C(CCO)C2)cc1 (stereo unspecified) was read as Wnt act inactive, FGF22 binding 43, SMARCA2 act inactive, MLL AF4-AF9 inh inactive and MITF act inactive.
Cc1ccc(C(=O)c2sc3c(c2N)c(=O)[nH]c(=O)n3CCc2ccccc2)cc1 was read as SMARCA2 act inactive and MITF act inactive.
Screening O=C1NC[C@H](CCCCN2C[C@H](Cc3ccccc3)N(CC3CCCCC3)C(=O)C2=O)N(CCc2ccc(O)cc2)C1=O returned Wnt act inactive, FGF22 binding inactive, SMARCA2 act inactive and MLL AF4-AF9 inh inactive.

Source: PubChem BioAssay (several laboratories)
